# Compound activity from PubChem.
# JMJD2E inh-1: inhibitors of human JMJD2E histone demethylase. JMJD2E catalytic domain, FDH-coupled NADH fluorescence. Potency, µM (series often up to 57.1 µM), inactives show top-dose activity change, negative = inhibition, hits mostly inhibitors. 1.6% of 230,000 active. B2RXH2; active means well fitted inhibition curve with a large enough effect, not every such curve was filed as active; inconclusive means small, poorly fitted or top-dose-only effect, or another doubt; inactive means no such curve, though single readings can be large or run the other way;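 further: potency means the concentration at half of the fitted maximal effect; 0% = wells with enzyme and -100% = buffer wells without enzyme; nearly all actives have a fitted effect of over 50% in size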
# JMJD2A Tudor inh: JMJD2A Tudor domain (human) inhibition. O75164. AlphaScreen JMJD2A-Tudor / H3K4me3 peptide binding. Potency, µM (highest dose often 114 µM), without a hit: at the highest dose activity change, negative = inhibition, actives largely listed as inhibitors. 4.4% of 390,000 active; further: potency means the concentration at half of the fitted maximal effect; on the % scale 0 is the no-effect control and ±100 the full control effect; nearly all actives have a fitted effect of over 50% in size
# PI5P4K alpha inh: blocks human PI5P4K alpha kinase activity; P48426; PI5P4Kalpha enzyme, ADP-Glo luminescence, 60 min; stronger effect = lower value; max response, %; 1.2% of 330,000 active; active means max response of -50% or lower; inconclusive means between -30% and -50%; inactive means -30% or higher; further: value at the top dose of about 77 µM; on the % scale 0 is the no-effect control and ±100 the full control effect
#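 ADP-Glo luminescence end-point read after a 60 min room-temperature kinase reaction of PI5P4Kalpha plus substrate, initiated with ATP at 5 microM final. Buffer: 0.038 M HEPES pH 7.4, EGTA, 0.1% CHAPS, 5% DMSO.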
# BAZ2B inh: BAZ2B (human) inhibition | AlphaScreen BAZ2B-H3K14Ac peptide displacement | Potency, µM (series often up to 114 µM), inactives show top-dose activity change, negative = inhibition, most hits filed as inhibitors | 4.4% of 360,000 active | AID 504333; further: potency means the concentration at half of the fitted maximal effect; on the % scale 0 is the no-effect control and ±100 the full control effect; nearly all actives have a fitted effect of over 60% in size
#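 AlphaScreen luminescence quantifies BAZ2B engagement of H3K14Ac peptide; the protein and biotinylated peptide are both at 50 nM final, buffer PBS pH 7.4 with 0.01% Tween-20, all steps at room temperature.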
# L3MBTL1 block: inhibitors of human L3MBTL1. AlphaScreen L3MBTL1–H3K9me1 peptide binding. Potency, µM (series often up to 57.1 µM), without a hit: at the highest dose activity, negative = inhibition, most hits filed as inhibitors. 0.66% of 230,000 active; further: potency means the concentration at half of the fitted maximal effect; on the % scale 0 is the no-effect control and ±100 the full control effect; nearly all actives have a fitted effect of over 60% in size
#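 AlphaScreen assay: L3MBTL1 (50 nM final) was preincubated 30 min at room temperature with biotinylated H3(1-15)K9me1 peptide (75 nM final), then 30 min with library compounds; streptavidin donor and nickel chelate acceptor beads (10 ug/mL final) added, 30 min dark.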
# HP1b binding inh: HP1-beta chromodomain-methylated histone interaction inhibition; P83916; AlphaScreen HP1-beta / biotin-H3K9me3 peptide binding; Potency, µM (doses to about 114 µM), for inactives: top-dose activity change, negative = inhibition, most hits filed as inhibitors; 0.56% of 390,000 active; AID 540317; further: potency means the concentration at half of the fitted maximal effect; nearly all actives have a fitted effect of over 70% in size
#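 Compound inhibition of the preformed complex between 50 nM HP1-beta and 50 nM biotinylated H3K9me3 peptide was read by AlphaScreen. Buffer was PBS pH 7.4 with 0.01% Tween-20. Incubations ran 30 min at room temperature, with 10 ug/mL donor/acceptor beads.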
# JMJD2E inh-2: JMJD2E (human) demethylase inhibition, confirmation. shares compounds with JMJD2A Tudor inh. Recombinant JMJD2E, FDH-coupled NADH fluorescence (FDH is formaldehyde dehydrogenase). Potency, µM (titrated, usually from 56.8 µM), for the others: at the highest dose activity change, negative = inhibition, hits mostly inhibitors. 93% of 140 active. AID 2677
# FDH counter: blocks Pseudomonas putida formaldehyde dehydrogenase, flagging JMJD2E artifacts; Potency, µM (doses to about 56.7 µM), for the others: at the top dose activity, negative = inhibition, actives largely listed as inhibitors; 10% of 140 active; shares compounds with JMJD2A Tudor inh; FDH enzyme assay, NADH fluorescence kinetic
# G9a inh: inhibits human G9a histone lysine methyltransferase, hit confirmation; shares compounds with JMJD2A Tudor inh; G9a H3K9 monomethylation, AlphaScreen, 2 h; Potency, µM, usual class: inhibitors; 89% of 370 active; further: potency means the concentration at half of the fitted maximal effect; nearly all actives have a fitted effect of over 65% in size
# RGS4 confirm: inhibits human RGS4, hit validation | 80% of 25 active | RGS4 GAP activity, Transcreener GDP fluorescence polarization | shares compounds with JMJD2A Tudor inh | Potency, µM, most hits filed as inhibitors
# The depositor's hits bear a star; ? = inconclusive; / = no result given; ! = not active in a repeat; [ ] = remark or other dose. Rows were chosen to be rich in hits. Some 5.7% of all compounds tested hit in one or more screens of this group. Unless noted, the call rests on the fitted dose curve; in most records, active means well fitted curve in the direction sought with a large enough effect; inconclusive means small, poorly fitted or top-dose-only effect, or another doubt; inactive means no such curve, though single readings can be large; an effect the other way counts as inactive or inconclusive.
SMILES,JMJD2E inh-1,JMJD2A Tudor inh,PI5P4K alpha inh,BAZ2B inh,L3MBTL1 block,HP1b binding inh,G9a inh,others
O=C(O)c1cccc(N2C(=O)CCC2=O)c1,4%,/,/,-32%,/,/,/,
COC(=O)C1=C(C(=O)OC)[C@@H]2N(C)c3ccccc3[C@@]23C[C@@H](C(=O)OC)N(C(=O)c2cccs2)C3=N1,5%[11.4 µM],?,-13,?,/,-12%,/,
CC(C)c1ccc(NC(=O)C2Cc3c(-c4ccco4)ccnc3O2)cc1 (centres undefined),/,/,0,/,/,/,/,
CCn1nc(-c2ccccc2)c(-c2ccccc2)c(C(=O)Nc2ccc(NC(C)=O)cc2)c1=O,/,-14%,/,-19%,/,33%,/,
Cc1ccc(NC2CCCN(C(=O)c3cn4cc(Cl)ccc4n3)C2)cc1C (centres undefined),/,1%,3,?,/,24%,32*,
Fc1ccc(-n2ncc3c(N4CCN(c5ccccc5F)CC4)ncnc32)cc1,/,-17%,/,9%,/,26%,/,
COCCN(C(=O)COC(=O)c1c(C)nn(-c2ccccc2)c1C)c1c(N)n(Cc2ccccc2)c(=O)[nH]c1=O,/,/,-1,/,/,/,/,
COc1cccc(CNc2nc3c(-c4cccc(C)c4)nnn3c3ccccc23)c1,/,12%,/,6%,/,59%,/,
Cc1cccc(OCC(=O)N(C)CCc2ccccn2)c1,?,?,-4,35µM*,/,?,10*,
Cc1nn(-c2ccccn2)c2c1C(=O)C(Br)CC2 (centres undefined),-25%,13µM*,?,/,/,?,0.25*,
CCN1CCOC(=O)C1CC(=O)Nc1cc(Cl)ccc1C (centres undefined),/,-15%,/,-22%,/,16%,6.3*,
COCCn1cc(-c2csc(N)n2)c2ccccc21,/,?,-9,?,-3%,0%,/,
CCOC(=O)N1CCc2c(sc(NCc3ccc(OC)c(Br)c3)c2C(=O)Nc2cc(OC)ccc2OC)C1,/,?,/,-31%,/,?,1.8*,
CCOc1ccc(S(=O)(=O)Nc2nc3ccccc3nc2N2CCN(C)CC2)cc1,18%,-12%,2,-28%,/,30%,?,
CC(C(=O)N1CCCCC1)N(C)CC(=O)Nc1cccc(F)c1 (centres undefined),/,25µM*,0,16µM*,2%,-22%,45*,
CNc1ncncc1-c1ccccc1C(F)(F)F,/,/,/,/,/,/,/,RGS4 confirm=27*
COc1ccc(NC(=O)CS(=O)(=O)Cc2ccccc2)c([N+](=O)[O-])c1,/,-8%,1,-6%,/,11%,/,
COc1ccc(C2Nc3ccccc3C(=O)N2Cc2ccccc2)cc1COc1ccc(Cl)cc1 (centres undefined),/,-3%,/,/,/,/,/,
O=C(CNC(=O)c1ccccc1)N[C@H](C(=O)Nc1cc(C(F)(F)F)ccc1Cl)c1ccccc1,/,-28%,/,/,/,/,/,
Cc1ccc(S(=O)(=O)Nc2cccc(-c3ccc(N4CCCCCC4)nn3)c2)cc1,/,4%,-2,-24%,/,24%,/,
C=C[C@]1(C)C=C2CCC3[C@](C)(CCC[C@@]3(C)C(=O)O)C2CC1 (some centres undefined),/,?,-3,-10%,-5%,14%,/,
CCOc1cccc(C2C(C(=O)c3ccco3)=C(O)C(=O)N2c2nnc(C)s2)c1 (centres undefined),/,?,1,?,-13%,33%,/,
CC12CCC(=O)N1C(C(=O)OCC(=O)Nc1ccc(Cl)c(Cl)c1)CS2 (centres undefined),-5%,-19%,-2,-15%,-5%,15%,/,
O=C(O)CCc1ccc(-c2cccs2)o1,?,100µM*,/,56µM*,/,?,7.9*,
COc1ccc(N2CCC(CNC(=O)Nc3ccc(Cl)cc3)C2)cc1 (centres undefined),-8%,?,0,-34%,0%,?,0.5*,
SMILES,JMJD2E inh-1,JMJD2A Tudor inh,PI5P4K alpha inh,BAZ2B inh,L3MBTL1 block,HP1b binding inh,G9a inh,others
Cn1c(SCC(=O)NCc2ccccc2)nnc1-c1ccc(NC(=O)CCc2ccccc2)cc1,0%,-13%,2,?,/,20%,11*,
CC1=C(C(=O)OCc2ccccc2)C(c2ccccc2Cl)NC(=O)N1C (centres undefined),/,-20%,3,-25%,-2%,7%,/,
O=C1CC(c2ccccc2)c2c(n3ncnc3[nH]c2=O)N1 (centres undefined),/,-23%,/,-6%,/,34%,/,
CCOC(=O)c1sc(N/N=C/c2ccccc2)nc1C,?,?,-16,-6%,7%,-36%[57 µM],/,
CCN(CC)c1ccc(NC(=O)CN2CCN(S(=O)(=O)c3cc(Cl)ccc3OC)CC2)cc1,-11%,40µM*,/,50µM*!,/,?,4*,
COc1ccc(-c2nnc(SCC(=O)Nc3cccc(C(F)(F)F)c3)nc2-c2ccc(OC)cc2)cc1,/,?,/,8%,/,16%,/,
O=C(CSc1ccc2nc(-c3ccccc3)cn2n1)Nc1ccccc1,/,-3%,/,4%,/,14%,/,
COc1cc(CC(=O)O)c([N+](=O)[O-])cc1OC,4%,-1%[11.4 µM],1,-10%,-1%,20%,/,
c1ccc(Oc2cccc(OCCn3cncn3)c2)cc1,?,25µM*,-3,40µM*,/,-55%,28*,
Cc1cccc(NNC(=S)Nc2ccccc2)c1,/,/,-1,/,/,/,/,
OCCCN1CCN(CCOc2ccccc2-c2ccccc2)CC1,1%,-20%,-2,3%,2%,38%,/,
O=S(=O)(c1cccs1)N1CCN(C/C=C/c2ccccc2)CC1,-2%,-11%,-7,1%,-5%,1%,/,
CCOc1ccc(NC(=O)CN2CCN(CC(=O)c3ccc(OC)c(OC)c3)CC2)cc1,-2%,?,-17,8%,/,0%,45*,
Cc1ccc(-c2nc3cccc(C)n3c2Nc2ccc(F)cc2)o1,/,56µM*,/,/,/,?,/,RGS4 confirm=19*
Cc1ccc(NC(=O)CN(C)Cc2c(O)ccc3ccccc23)cc1,/,79µM*,?,-33%,/,-12%,0.63*,
CCn1cnc2cc(NCc3nc4ccccc4n3C)ccc21,?,-35%,/,?,/,-4%,?,
